# Test results reported in the supplement of paper PMC12350171.
# Structures can show the parent of a compound that is named as a salt. Values without a mark were called inactive.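 Rule for the calls: active = AUC significantly below DMSO controls by Student t-fit with adjusted P under 0.01; inactive = not significantly reduced.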
# Tested on: Haemophilus parainfluenzae
# Assay: growth AUC normalised to DMSO control (fraction of control); higher = less growth inhibition, active = hit call of the paper
# Settings: 20 µM
# Summary of the method: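 After two anaerobic passages, pathogens were added at a starting OD578 of 0.01 to pre-reduced mGAM plates holding compound at 20 μM with 1% DMSO; hemin and NAD were supplemented for Haemophilus parainfluenzae. Sealed with breathable membranes, plates were read at OD578 hourly for 24 h, in three biological replicates. The trapezoidal rule, applied up to the exponential-to-stationary transition, gave the growth-curve AUC, which was normalised to DMSO controls on the same plate.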
row,SMILES,growth AUC normalised to DMSO control
1,O=C1NCN(c2ccccc2)C12CCN(CCCC(c1ccc(F)cc1)c1ccc(F)cc1)CC2 [Fluspirilene],1.05
2,COc1ccc2c3c1O[C@H]1C[C@@H](O)C=C[C@@]31CCN(C)C2 [Galanthamine hydrobromide],0.988
3,NNC(=O)c1ccncc1 [Isoniazid],1.09
4,COc1ccc(OC)c(C(O)CNC(=O)CN)c1 (stereo unspecified) [Midodrine hydrochloride],1.02
5,N[C@@H](Cc1cc(I)c(Oc2cc(I)c(O)c(I)c2)c(I)c1)C(=O)O [(L) Thyroxine],0.96
6,COc1ccc(CC2c3cc(OC)c(OC)cc3CC[N+]2(C)CCC(=O)OCCCCCOC(=O)CC[N+]2(C)CCc3cc(OC)c(OC)cc3C2Cc2ccc(OC)c(OC)c2)cc1OC (stereo unspecified) [Atracurium besylate],1.06
7,Cc1cccc(C)c1NC(=O)CN1CCN(CCCC(c2ccc(F)cc2)c2ccc(F)cc2)CC1 [Lidoflazine],1.02
8,CC(C)N1CCN(c2ccc(OCC3COC(Cn4cncn4)(c4ccc(Cl)cc4Cl)O3)cc2)CC1 (stereo unspecified) [Terconazole],1.03
9,CC(=O)SCC(Cc1ccccc1)C(=O)NCC(=O)OCc1ccccc1 (stereo unspecified) [Racecadotril],0.986
10,CCC(C)n1ncn(-c2ccc(N3CCN(c4ccc(OCC5COC(Cn6cncn6)(c6ccc(Cl)cc6Cl)O5)cc4)CC3)cc2)c1=O (stereo unspecified) [Itraconazole],1.09
11,CCCC(=O)Nc1ccc(OCC(O)CNC(C)C)c(C(C)=O)c1 (stereo unspecified) [Acebutolol hydrochloride],1.03
12,CS(=O)(=O)c1ccc(C2=C(c3ccccc3)C(=O)OC2)cc1 [Rofecoxib],0.964
13,COc1cc(C)nc(-n2nc(C)cc2OC)n1 [Epirizole],0.999
14,COc1ccccc1Oc1c(NS(=O)(=O)c2ccc(C(C)(C)C)cc2)nc(-c2ncccn2)nc1OCCO [Bosentan],0.966
15,C[C@]12C=CC(=O)C=C1CC[C@@H]1[C@@H]2C(=O)C[C@@]2(C)[C@H]1CC[C@]2(O)C(=O)CO [Prednisone],1.01
16,N=C(N=C(N)N)N1CCOCC1 [Moroxidine hydrochloride],1
17,CC(=O)Oc1cccc2c1C(=O)c1c(OC(C)=O)cc(C(=O)O)cc1C2=O [Diacerein],0.779 (active)
18,CCOC(=O)Nc1ccc2c(c1)N(C(=O)CCN1CCOCC1)c1ccccc1S2 [Moricizine hydrochloride],0.998
19,CC(C)(Oc1ccc(C2CC2(Cl)Cl)cc1)C(=O)O (stereo unspecified) [Ciprofibrate],1.01
20,CC1(C)NC(=O)N(c2ccc([N+](=O)[O-])c(C(F)(F)F)c2)C1=O [Nilutamide],0.977
21,CC(C)NCC(O)c1ccc(NS(C)(=O)=O)cc1 (stereo unspecified) [Sotalol hydrochloride],1
